Among the data in PubChem BioAssay (NCI) are growth values, retold here.

Experiment in all cases: NCI-60 one-dose screen, 48 h (100 = growth as untreated, 0 = no growth, -100 = all killed)
Common to all, as to details: 10 µM unless noted

The subject of assay [1] is SR leukemia.
Assay [2] relates to RPMI-8226 leukemia.
The test system of assay [3] is OVCAR-8 ovarian.
In assay [4] the test system is OVCAR-5 ovarian.
The test system of assay [5] is OVCAR-4 ovarian.
The test system of assay [6] is SK-OV-3 ovarian.
Assay [7] deals with IGROV1 ovarian.
Assay [8] deals with OVCAR-3 ovarian.
The test system of assay [9] is HS 578T breast.
For assay [10], the system named is NCI/ADR-RES ovarian.
Assay [11] concerns T-47D breast.
Assay [12] deals with BT-549 breast.
For assay [13], the system named is MDA-MB-435 melanoma.
Assay [14] relates to SW-620 colon.
Assay [15] deals with MCF7 breast.
For assay [16], the system named is HCT-116 colon.
Assay [17] deals with HCC-2998 colon.
Assay [18] has as its system KM12 colon.

Structures are written as SMILES. This is part of a sample that, as a whole, favours compounds with a hit. Of some 83,000 tested, about 20% had one in any assay.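 Method: cells in 96-well plates; compound added at one concentration; 48 h incubation; percent growth measured; values under 10 scored active.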 Values without a mark were called inactive. Calls of active or inactive are those of the source.

Regarding `Cn1ccnc1C(=O)/C=C/c1ccc(NC(=O)c2ccc(F)cc2)cc1`, the growth is 8.3% (active) in assay [1]; 10.6% in assay [2]; 65% in assay [3]; 41.2% in assay [4]; 37.1% in [5]; 67.2% in assay [6]. The growth in [7] was 34.7%; in assay [8], 17.9%; in assay [9], 54.4%; in [10], 27.5%; in assay [11], 22.5%; in assay [12], 69.4%. Moreover, the growth in [13] is 43.1%; in assay [14] it was 14.8%; in [15] it was 18%; in [16] it was 8.87% (active); in [17] it was 39.5%; in assay [18], 24.8%.
Consider `Cc1nn(-c2ccccc2)c2ncnc(N/N=C/c3ccccc3)c12`, for which the growth in [1] is 98.1%; in [2], 105%; in assay [3], 96.7%; in assay [4], 97.5%; in assay [5], 80.4%; in [6] it was 102%. The growth in assay [7] was 81.9%; in assay [8] it was 83.5%; in assay [9] it was 103%; in assay [10] it was 93%; in [11] it was 75%; in [12] it was 97.4%. The growth was 96.9% in [13]; 107% in assay [14]; 80.4% in assay [15]; 98.1% in assay [16]; 115% in assay [17]; 80.9% in [18].
As for `O=C(CN1CCN(c2cc(=O)n(-c3ccccc3)c3ccccc23)CC1)Nc1ccc(F)cc1`, the growth in assay [1] was 76.4%; in assay [2] it was 61.5%; in assay [3], 71.2%; in assay [4], 101%; in [5], 22.7%; in assay [6], 78.6%. Also, the growth in [7] is 60.1%; in [8], 71.8%; in assay [9], 88.7%; in assay [10], 64.3%; in assay [11] it was 30.2%; in assay [12] it was 59.1%. Moreover, the growth is 65.4% in assay [13]; 91.6% in assay [14]; 37.9% in assay [15]; 58.7% in assay [16]; 94.4% in assay [17]; 72.9% in assay [18].
As to `O=C(NNc1nc2cc(F)ccc2n2c(CN3CCC(O)C3)ccc12)c1cnccn1` (centres undefined), the growth in assay [1] was 6.32% (active); in assay [2], 27.4%; in assay [3] it was 13.8%; in assay [4], 41.4%; in assay [5], 18.9%; in assay [6], 8.37% (active). The growth was 18.2% in [7]; 34.9% in assay [8]; 75.9% in assay [9]; 2.49% (active) in assay [10]; 13% in [11]; 29.5% in assay [12]. Moreover, the growth in [13] was 27.8%; in assay [14], 24.6%; in assay [15] it was 8.92% (active); in [16] it was 17.9%; in assay [17], 38.5%; in assay [18], 24.9%.
For `C=C(C=O)[C@@H]1CC[C@]2(C)[C@H](C(=O)C=C3[C@H]4C[C@](C)(C(=O)OC)CC[C@]4(C)CC[C@]32C)[C@@]1(C)CCC#N`, the growth in assay [1] is -9.31% (active); in assay [2], -16.5% (active); in assay [3], 13.5%; in assay [4], -25.7% (active); in assay [5], 20.6%; in assay [6] it was 102%. Also, the growth in [7] was 2.58% (active); in assay [8], -47.2% (active); in assay [9] it was -2.47% (active); in [10], -24.3% (active); in assay [11] it was 19.3%; in assay [12], 13.8%. In addition, the growth in assay [13] is -12.2% (active); in [14], 4.74% (active); in [15], 2.5% (active); in [16], -56% (active); in assay [17], -73% (active); in assay [18], 3.36% (active).
Turning to `CCCCCc1ccc(S(=O)(=O)Nc2cccc(-c3csc(NC(=O)CN4CCN(C)CC4)n3)c2)cc1`, the growth in assay [1] was -4.74% (active); in [2], 5.62% (active); in [3] it was 95.9%; in assay [4] it was 105%; in assay [5] it was 81.4%; in assay [6], 90.6%. Moreover, the growth in [7] is 83.8%; in assay [8], 75.3%; in assay [9], 82.1%; in [10], 93.1%; in assay [11], 67.2%; in assay [12] it was 93.4%. Besides, the growth in assay [13] was 45.3%; in assay [14] it was 46.5%; in assay [15], 26.2%; in assay [16] it was 16.9%; in assay [17] it was 14.8%; in [18], 65.8%.
Turning to `NS(=O)(=O)c1ccc(Nc2nc(SCc3ccccc3)nc3ccccc23)cc1`, the growth is 33.6% in [1]; 32.8% in assay [2]; 60.6% in [3]; 83.3% in assay [4]; 58% in assay [5]; 91.3% in assay [6]. Further, the growth in [7] is 90.9%; in [8], 84.7%; in [9], 62.2%; in assay [10], 102%; in assay [11], 24.8%; in assay [12] it was 66.7%. Moreover, the growth in assay [13] is 76.8%; in assay [14], 61%; in assay [15] it was 54.3%; in [16], 53.2%; in assay [17], 83%; in assay [18], 27.8%.
Regarding `Cc1ccc(-c2nn(-c3ccccc3)cc2/C=C/C(=O)c2ccc(NC(=O)CCCCCCC(=O)NO)cc2)cc1`, the growth in [1] is 85.4%; in assay [2], 70.5%; in assay [3] it was 62.5%; in assay [4], 79.2%; in assay [5], 79.8%; in [6], 70.7%. For the same compound, the growth in assay [7] is 69.1%; in assay [8], 75.9%; in assay [9] it was 47.1%; in [10], 70.4%; in assay [11], 58.5%; in [12], 108%. Also, the growth in assay [13] is 67.9%; in [14] it was 75.1%; in [15], 71.4%; in assay [16] it was 33.6%; in [17], 83.1%; in assay [18], 78.2%.
